SW480 rerep: induces DNA re-replication in SW480 colon adenocarcinoma cells; SW480 DNA re-replication, Hoechst DNA content imaging, 48 h; Potency, µM (series often up to 46.1 µM), inactives show at the top dose re-replication activation, most hits filed as activators; 1.8% of 340,000 active; AID 624297; note: % of control where 0% means no effect; nearly all actives have a fitted effect of over 55% in size
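Quantitative HTS format with DMSO vehicle controls; 48 hr drug incubation at 37 C, then 40 min Hoechst staining and scanning imager measurement at 405 nm excitation.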
KB-V1 cytotox: kills drug-selected multidrug resistant KB-V1 cells; Potency, µM (titrated, usually from 46.1 µM), most hits filed as cytotoxic; 3.4% of 400,000 active; KB-V1 MDR cells viability, CellTiter-Glo, 72 h; AID 1347076; note: % is set by controls: 0 for no effect and ±100 for the full control effect; nearly all actives have a fitted effect of over 60% in size
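Following 72 h at 37 degrees C with compound, KB-V1 cell viability was read by CellTiter-Glo luminescence, medium being phenol-red-free DMEM plus 10% FBS; concentration-response parameters came from normalized, curve-fitted qHTS data.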
KB-3-1 tox: kills parental KB-3-1 adenocarcinoma cells | KB-3-1 viability, CellTiter-Glo ATP luminescence, 72 h | Potency, µM (doses to about 46.1 µM), hits mostly cytotoxic | 1.4% of 400,000 active | AID 1347075; note: % is set by controls: 0 for no effect and ±100 for the full control effect; nearly all actives have a fitted effect of over 60% in size
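KB-3-1 parental drug-naive adenocarcinoma cells in DMEM/10% FBS, incubated 72 h at 37 C with pin-transferred compounds across a concentration series. Viability by CellTiter-Glo luminescence; concentration-response curves fitted after normalization.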
HT1080-NT tox: kills 2HG-producing HT-1080-NT fibrosarcoma cells. Potency, µM (doses to about 46.1 µM), for the others: at the top dose activity, negative = less viability, most hits filed as cytotoxic. 1.6% of 360,000 active. HT-1080-NT fibrosarcoma viability, CellTiter-Glo ATP luminescence, 48 h. AID 686970;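 note: NT is the 2HG producing partner of a matched IDH1 knockdown line; 0% = DMSO-treated cells and -100% = media-only wells without cells; nearly all actives have a fitted effect of over 55% in size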
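Fibrosarcoma NT cells, 750 per well in 5% FBS RPMI, were exposed to compound for 48 hours. Viability: CellTiter-Glo luminescence.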
HT1080 IDH1KD tx: kills HT-1080 cells with IDH1 knockdown. HT-1080 IDH1 knockdown viability, ATP luminescence, 48 h. Potency, µM (highest dose often 46.1 µM), without a hit: top-dose activity, negative = toxicity, hits mostly cytotoxic. 2% of 360,000 active;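 note: 0% = DMSO wells and -100% = cell-free medium wells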
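CellTiter-Glo luminescence after 48 h compound exposure at 37 degrees C of IDH1-knockdown HT-1080 cells in 5% FBS RPMI. %Activity scaled between DMSO wells and cell-free media wells, with curves fitted and assigned curve classes.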
MCF10A rereplic: DNA re-replication induction in MCF 10a cells; MCF 10A DNA re-replication, Hoechst nuclear intensity, 48 h; Potency, µM (top dose mostly 46.1 µM), for the others: top-dose activity, positive = re-replication, usual class: activators; 2.9% of 350,000 active; note: % of control where 0% means no effect; nearly all actives have a fitted effect of over 50% in size
Starred values were filed as active, the others as inactive; i = inactive; ? = inconclusive; / = no result shown. Shown are actives, neighbours in structure and some others; about 7.9% of the full set was active somewhere. Calls come from the whole dose curve; as a rule, active = well fitted curve in the direction sought with a large enough effect; inconclusive = small, poorly fitted or top-dose-only effect, or another doubt; inactive = no such curve, though single readings can be large; an effect the other way counts as inactive or inconclusive. Potency is the fitted concentration of half-maximal effect.

SMILES	SW480 rerep	KB-V1 cytotox	KB-3-1 tox	HT1080-NT tox	HT1080 IDH1KD tx	MCF10A rereplic
CCN(Cc1ccccc1)C(c1cc2cc(C)cc(C)c2[nH]c1=O)c1nnnn1CCOC (stereo not given)	5.4%	i	i	-7.6%	-11.7%	1.3%
COc1ccc2[nH]c3c(c2c1)CCN1C(=O)N([C@@H](C)C(=O)NCc2ccc(F)cc2)C(=O)[C@]31C	11.1%	i	i	-0.8%	-0.1%	-2.8%
Cc1ccc(-n2ncc3c(N4CCN(CCO)CC4)ncnc32)cc1Cl	/	i	i	/	/	/
COc1cc(NC(=O)c2noc3c2CCc2ccccc2-3)cc(OC)c1OC	/	i	i	/	/	/
O=c1cc(N2CCCCC2)c(-c2ccccc2)nn1Cc1ccc(Cl)cc1Cl	18.2%	i	i	?	?	14.6µM*
Cc1ccc([N+](=O)[O-])c(OCCn2cnc3ccccc32)c1	3.3%	14.6µM*	?	0.6%	-1.6%	0.0%
CC(C)OC(=O)CSc1nnc(-c2cccnc2)n1Cc1ccccc1	-0.5%	20.6µM*	i	2.9%	-1.2%	0.2%
CCOc1ccc(C2=NC(c3cccs3)=Nc3ccc(CC)cc3N2)cc1OCC	/	i	i	/	/	/
CCOc1ccc(C=Nc2ccc(/C=C/c3ccnc4ccccc34)cc2)cc1OCC	/	i	i	/	/	/
COc1cc(C(C)=O)ccc1OCC(=O)Nc1cc(C)on1	-7.1%	?	i	0.2%	13.2%	4.3%
CCOC(=O)c1c(C)[nH]c(C(=O)COC(=O)c2ccncc2)c1C	0.3%	7.31µM*	?	1.9%	1.4%	6.1%
CCOC(=O)N1CCC2(CC1)C(C#N)=C(N)Oc1c2sc2nc(C)cc(C)c12	?	i	i	?	?	7.31µM*
O=C(NCc1ccccc1Cl)c1ccc(NC(=O)N2CCSc3ncccc32)cc1	/	?	i	/	/	/
CN(C)Cc1nc2c(c(=O)[nH]1)C1(CCCCC1)Cc1ccccc1-2	11.0%	i	i	-13.6%	-0.2%	?
CSc1nc(NCC(C)C)c2c3c(sc2n1)CN(C)CC3	6.1%	18.4µM*	i	-30.4%	?	15.3%
Cc1cccc(C(=O)OC(C)C(=O)Nc2ccc(S(=O)(=O)N3CCCC3)cc2)c1O (stereo not given)	2.8%	i	i	-17.1%	?	?
O=C1c2oc3ccccc3c(=O)c2C(c2cccnc2)N1Cc1ccco1 (stereo not given)	-9.3%	7.31µM*	i	-9.4%	-3.5%	16.8%
CCC1CCCCN1CCCNC(=O)C1CCN(Cc2nc(-c3ccc(Cl)cc3)oc2C)CC1 (stereo not given)	4.2%	i	?	18.4µM*	?	?
COCC(=O)Nc1ccc(N2CCOCC2)c(S(=O)(=O)Nc2ccccc2OC)c1	4.6%	?	?	-4.0%	-4.9%	1.5%
Cc1nn(Cc2ccc(Cl)cc2)c(C)c1NC(=O)c1cc(C(C)C)on1	-5.1%	i	i	?	-20.2%	?
CC(=O)N1CCCC1c1nc2ccccc2n1Cc1ccccc1F (stereo not given)	/	i	i	/	/	/
CCOCC(=O)NC1CCc2cc(OC)c(OC)c(OC)c2-c2ccc(SC)c(=O)cc21 (stereo not given)	0.0517µM*	?	0.0058µM*	0.0116µM*	?	?
CC1CCc2nc3ncn(Cc4ccccc4F)c(=O)c3cc2C1 (stereo not given)	/	i	i	/	/	/
CC(=O)c1c(C)[nH]c(C(=O)OCC(=O)Nc2sc3c(c2C#N)CCC(C)C3)c1C (stereo not given)	13.0%	i	i	-9.4%	25.9µM*	?
Cc1ccccc1OCc1nnc(SCc2cc(=O)[nH]c3ccccc23)n1-c1ccccc1	?	16.4µM*	?	-19.7%	-19.4%	?
SMILES	SW480 rerep	KB-V1 cytotox	KB-3-1 tox	HT1080-NT tox	HT1080 IDH1KD tx	MCF10A rereplic
COC(=O)c1c(NC(=O)c2ccc([N+](=O)[O-])o2)sc2c1CCN(C(C)C)C2	2.31µM*	14.6µM*	6.51µM*	20.6µM*	4.61µM*	2.91µM*
O=C(C=Cc1ccccc1)c1cccs1	?	?	?	6.8%	-15.7%	?
CN(C(=O)c1cccnc1)c1nc(-c2ccccc2)cs1	-2.0%	20.6µM*	i	-15.1%	1.5%	0.5%
COc1ccc(NC(=O)C[C@H]2C(=O)N(c3ccccc3)C[C@@H]2Cc2ccccc2)cc1	/	14.6µM*	i	0.9%	-9.9%	/
Cc1nn2c(C)c(C(=O)N3CCN(c4ccc(Cl)cc4)CC3)cnc2c1-c1ccc(F)cc1	/	i	i	/	/	/
O=C(Nc1ccc(Cl)c(Cl)c1)c1ccc(Cn2c(=O)[nH]c3ccsc3c2=O)cc1	1.1%	i	?	-9.6%	-4.8%	16.4µM*
COc1ccc(-c2nnc(SCC(=O)N3CCC(C)CC3)o2)cc1	/	i	i	/	/	/
O=C(NCc1ccco1)C1CCN(C(=O)c2cc3sccc3n2Cc2ccc(F)cc2)CC1	-0.4%	?	i	?	?	25.1%
CC(=O)Nc1ccc(N2CCCCC2)c(C(=O)Nc2cccc(C)c2)c1	4.3%	7.31µM*	i	-7.1%	?	?
CN(Cc1c(C(=O)N/N=C/c2ccccc2O)nnn1-c1nonc1N)C1CCCCC1	/	?	18.4µM*	11.6µM*	?	/
Cc1cccc(C)c1NC(=O)N1CCC(C(N)=O)(N2CCCCC2)CC1	/	?	i	/	/	/
Cc1onc(-c2c(Cl)cccc2Cl)c1C(=O)N/N=C(\N)COc1ccc(Cl)cc1	1.2%	i	4.11µM*	?	?	?
CCN(CC)CCC(=O)N1c2ccccc2Sc2ccc(NC(=O)OC)cc21	?	i	i	-7.9%	-2.4%	23.1µM*
COc1ccc2oc3cc(C)[n+]([O-])c(-c4ccc(Br)cc4)c3c2c1	-5.8%	2.91µM*	?	-8.1%	-5.0%	?
COc1ccc(CNCCC(c2ccccc2)c2ccc3c(c2)OCO3)cc1 (stereo not given)	?	?	?	?	?	18.4µM*
CCOC(=O)C1CCN(c2cc(C)nc3c(-c4ccccc4OC)c(C)nn23)CC1	/	i	i	/	/	/
CCCCN(CCCC)c1ccc(C=Nc2ccc(/C=C/c3ccnc4ccccc34)cc2)cc1C	/	23.1µM*	?	/	/	/
Cc1ccc(S(=O)(=O)Oc2ccc3ccc(O)cc3c2)cc1	-17.4%	?	i	-6.9%	-4.1%	1.03µM*
